This excerpt belongs to a sample that is enriched for hits.
CD40 NFkB inh: CD40 pathway inhibition in BL2 cells | BL2 NF-kB luciferase reporter, CD40L-induced, 4 h | AID 1053188 | inhibition, % at 10 µM | 83,000 tested, 0.94% active;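 active means mean inhibition of at least 50% with a set share of replicates also reaching that level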;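 further: 0% = neutral control wells and 100% = IKK inhibitor VII at 50 µM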
* marks the source's active call; other numbers are inactive results; [ ] = dose if it differs, or a comment.

SMILES	CD40 NFkB inh
CC(=O)N1[C@@H]2c3ccc(-c4ccc(F)cc4)c(=O)n3C[C@@H]2[C@@H](CO)[C@@H]1C(=O)N(C)C	4[25 µM]
CN1[C@@H]2Cn3c(ccc(-c4cccnc4)c3=O)[C@H]1[C@@H](C(=O)NCCc1ccccc1)[C@@H]2CO	-4[25 µM]
Cc1nn2c(-c3cccnc3)ccnc2c1-c1ccccc1	-67
Cc1ccc(NC(=O)c2cc(-c3ccccc3)nn2-c2ccccc2)cc1	-3
CCCN(C)C[C@H]1OCc2cn(nn2)CCCC(=O)N([C@@H](C)CO)C[C@H]1C	2[25 µM]
Cc1ccc(-c2cc(C(=O)N3CCOCC3)c3ccccc3n2)o1	-11
Cc1nc(C)c(C(=O)Nc2ncc([N+](=O)[O-])s2)o1	69*
C[C@H](CO)N1C[C@H](C)[C@H](CN(C)Cc2ccc(C(=O)O)cc2)Oc2ccc(NS(=O)(=O)c3cccs3)cc2C1=O	-1[25 µM]
CNC[C@@H]1OCCCC[C@@H](C)Oc2ccc(N)cc2C(=O)N([C@@H](C)CO)C[C@H]1C	-19[25 µM]
O=C(c1ccccn1)N1C[C@H]2[C@@H](c3ccccc31)[C@H](CO)N2C(=O)C1CCCCC1	-4[25 µM]
CS(=O)(=O)c1ccc(C(=O)OCC(=O)NC(=O)C2CCCCC2)cc1[N+](=O)[O-]	85*
CCCCC(=O)Nc1ccc(Cl)cc1F	-11
O=c1cc(-c2ccc(O)cc2)oc2ccc3ccccc3c12	102*
CC(C)[C@@H]1C(=O)N[C@H](c2ccc3c(c2)OCO3)CC=CC[C@@H](C)Oc2ccccc2C(=O)N1C (mixture of isomers)	-1
C[C@H](CO)N1C[C@H](C)[C@@H](CN(C)C(=O)Nc2cccc(F)c2)OCc2cnnn2CCCC1=O	2[25 µM]
O=C(Nc1nc2ccccc2s1)c1cnccn1	28
O=C1CC(c2ccco2)Sc2nc3ccccc3n21 (stereo unspecified)	-124
N#Cc1cccc(-c2ccc(C3[C@H]4CNC[C@@H]3N4C(=O)Nc3ccc(Cl)cc3)cc2)c1 (stereo partly specified)	-55
C[C@@H]1CN([C@@H](C)CO)S(=O)(=O)c2ccc(-c3cncnc3)cc2O[C@@H]1CN(C)C(=O)NC1CCCC1	-13[25 µM]
COc1ccc(C(=O)Nc2ccc(C(=O)c3ccccc3)cc2)cc1	-3
COc1ccc(S(=O)(=O)Nc2ccc3c(c2)C(=O)N([C@H](C)CO)C[C@H](C)[C@H](CN(C)Cc2ccc(C(F)(F)F)cc2)OCCCC[C@H](C)O3)cc1	37[25 µM]
CCOc1ccc(OCc2cccc(C(=O)N3CCOCC3)c2)cc1	90*
CC(C)C#Cc1ccc([C@H]2[C@H](C#N)N(C(=O)c3ccccn3)[C@H]2CO)cc1	15[25 µM]
CCC(=O)N1CC(=O)N2[C@H](CO)[C@@H](c3ccc(C#CCC(C)C)cc3)[C@@H]2C1	-8[25 µM]
Cn1cc(C(=O)c2ccccc2)cc1-c1nc2ccccc2n1C	-2
SMILES	CD40 NFkB inh
CO[C@@H](CN(C)C(=O)c1ccccc1F)[C@@H](C)CN([C@H](C)CO)S(=O)(=O)c1ccccc1	-7
CO[C@H]1CN(C)C(=O)c2ccc(NS(C)(=O)=O)cc2OC[C@@H](C)N(C(=O)C2CCCC2)C[C@H]1C	-14
CCOC(=O)C1CCN(Cc2ccc(O)c3ncccc23)CC1	103*
COc1cc2oc(-c3ccc(O)cc3)cc(=O)c2c(OC)c1O	-18
C[C@H]1CN([C@@H](C)CO)C(=O)c2c(c3ccccc3n2C)-c2ccccc2CO[C@@H]1CN(C)S(=O)(=O)c1ccccc1	26
N#Cc1ccc(-c2ccc3c(c2)[C@H]2[C@H](CCN2C(=O)C2CCC2)[C@@H](CO)N3)cc1	47
Cn1cnc(CCNC(=O)C[C@H]2CC[C@@H]3[C@H](COC[C@@H](O)CN3C(=O)Nc3ccc(C(F)(F)F)cc3)O2)c1	21[25 µM]
O=C(CCN1CCC(c2ccccc2)C1)c1ccccc1 (stereo unspecified)	5
COc1ccc(NC(=O)N2C[C@@H]3[C@H](c4ccccc42)[C@H](CO)N3Cc2ccccn2)cc1	-22[25 µM]
O=C(Nc1nc2ccccc2s1)c1ccc(OCC2CCCO2)cc1 (stereo unspecified)	56*
C[C@H](CO)N1C[C@H](C)[C@H](CN(C)Cc2ccc3cccnc3c2)OCc2cn(nn2)CCCC1=O	1[25 µM]
COc1ccc(S(=O)(=O)N(C)C[C@H]2OCc3ccccc3-c3c(n(C)c4ccccc34)C(=O)N([C@@H](C)CO)C[C@H]2C)cc1	-8
Cc1ccc(-c2nnc(NC(=O)c3ccc([N+](=O)[O-])o3)o2)c(C)c1	-4
Cc1ccc(S(=O)(=O)N(C)C[C@@H]2OCCCC[C@H](C)Oc3ccc(NC(=O)c4ccncc4)cc3C(=O)N([C@H](C)CO)C[C@H]2C)cc1	-1[25 µM]
O=C(Nc1ccc(F)cc1)N1C[C@@H]2[C@H](c3ccccc31)[C@@H](CO)N2C(=O)Cc1ccccn1	-9
C#C[C@]1(O)CC[C@H]2[C@@H]3CCc4cc(OC5CCCC5)ccc4[C@H]3CC[C@@]21C	52*
O=C(N1CCN(CCO)CC1)N1c2ccccc2CCc2ccccc21	3
O=C(C[C@@H]1C[C@@H]2c3cc(NC(=O)NC4CCCC4)ccc3O[C@@H]2[C@@H](CO)O1)NCc1ccccn1	5
C[C@H]1CN([C@@H](C)CO)C(=O)c2ccccc2-c2ccccc2CO[C@H]1CN(C)Cc1ccc(O)cc1	-4
O=C(C[C@H]1C=C[C@H](NC(=O)c2cccc(F)c2)[C@H](CO)O1)NCc1ccccc1	1
CCOC(=O)c1c(-c2ccc(C)o2)csc1NC(=O)CN1CCOCC1	-1
CC(=O)NCCc1ccc(C(=O)COC(=O)c2cccn2C)cc1	39
NS(=O)(=O)c1ccc(N/N=C/c2ccccn2)c([N+](=O)[O-])c1	2
COc1cc2c(cc1OC)C1Cc3ccc(OC)c(OC)c3CN1CC2 (stereo unspecified)	-15[25 µM]
O=C(Nc1cccc(F)c1)N1C[C@@H]2[C@H](c3ccccc31)[C@H](CO)N2C(=O)Cc1ccccn1	0[25 µM]
SMILES	CD40 NFkB inh
Cc1cc(O)c(C(C)C)cc1C1(c2cc(C(C)C)c(O)cc2C)OC(=O)c2ccccc21	39*
C[C@H]1CN([C@@H](C)CO)C(=O)c2c(c3ccccc3n2C)-c2ccccc2CO[C@@H]1CN(C)C(=O)Nc1ccc(-c2ccccc2)cc1	-4
COc1ccc(-c2ccc(NC(=O)c3ccco3)cc2)nn1	82*
Cc1ccc(S(=O)(=O)N[C@@H]2C=C[C@H](CC(=O)NCc3ccc(Cl)c(Cl)c3)O[C@H]2CO)cc1	2[25 µM]
CN(C)C(=O)c1ccc(-c2ccc3n(c2=O)C[C@@H]2[C@@H](CO)[C@H](C(=O)NCCc4ccccc4)N[C@H]32)cc1	-6[25 µM]
COc1cc(CNCCc2c[nH]c3ccccc23)cc(Cl)c1OCC(N)=O	47*
CO[C@H]1CN(C)C(=O)c2cccc(C#N)c2OCC[C@H]2CC[C@@H](OC)[C@H](CN(C)C(=O)[C@@H]1C)O2	4[25 µM]
CN(C)C(=O)[C@H]1[C@H](CO)[C@H]2Cn3c(ccc(-c4cncnc4)c3=O)[C@H]2N1Cc1cc(F)ccc1F	6[25 µM]
Oc1[nH]c2ccccc2c1N=Nc1ccccc1	-73
Cc1cnc(NC(=O)c2ccc(OCC3CCCO3)cc2)s1 (stereo unspecified)	80*

Screening results as filed in PubChem.
